Compound activity deposited in PubChem by several laboratories.
Sampled rows, rich in hits. Any-hit rate of the full collection: about 9.7%.
Autofluor 339 = intrinsic fluorescence of library compounds, ex339/em460 – biochemical, MLSMR library, data from DPM-DC assay, artefact control, profiling panel; compound autofluorescence, ex339/em460 nm, NADH buffer; hits give high values; 1 = no-compound wells, NADH background; fluorescence fold increase at 10 µM; hit rate 5.5% among 65,000; AID 709, 2007;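 active means at 10 µM, mean starting fluorescence two-fold or more over control wells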;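 further: signal is the first read of a kinetic run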
WNV protease inh = inhibitors of WNV NS2B-NS3 protease, primary screen, biochemical, fluorogenic substrate; Genome polyprotein (West Nile virus), P06935; z-score (no concentration beside the values); hit rate 0.18% among 65,000; fluorogenic substrate Ex360/Em465; hits give low values; in the data active means z-score below about -3
Target sequence (P06935 1371-1501 limits assumed): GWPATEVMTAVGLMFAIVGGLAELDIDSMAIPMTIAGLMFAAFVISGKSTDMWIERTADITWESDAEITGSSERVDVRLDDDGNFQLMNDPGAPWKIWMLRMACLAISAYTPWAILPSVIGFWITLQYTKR
Target sequence (P06935 1502-1679 limits assumed): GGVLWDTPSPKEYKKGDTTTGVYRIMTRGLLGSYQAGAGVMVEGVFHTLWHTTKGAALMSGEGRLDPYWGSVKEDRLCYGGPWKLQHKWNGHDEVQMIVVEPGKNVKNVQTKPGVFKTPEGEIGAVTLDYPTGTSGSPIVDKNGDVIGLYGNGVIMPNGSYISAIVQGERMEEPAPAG
BAP1 inh = inhibitors of BAP1 deubiquitinase, primary screen, biochemical, Ub-AMC fluorescence, kinetic; hit rate 0.48% among 72,000; AID 436, 2006; calls only at 20 µM; recombinant BAP1, Ub-AMC hydrolysis fluorescence kinetic; hits give low values;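 active means activity remaining at or below 50% of control, provided the compound also passes the data quality filters; inactive means the rest, including low values that fail the filters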
Abs 340nm = compound light absorbance at 340 nm, profiling panel, artefact control, biochemical, MLSMR library, data from PS, PMK, MK assays | fold change at 10 µM | compound absorbance at 340 nm, fold over control | AID 708, 2007 | 65,000 tested, under 10 active;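 active means at 10 µM dose, initial 340 nm absorbance at least 2 fold that of control wells; inactive means change under 2 fold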;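 further: initial absorbance extrapolated from kinetic A340 decline of NADH oxidation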
M1 agonist = M1 muscarinic receptor agonists, primary screen, CHO-M1 cells, Fluo-4 calcium, agonist mode; Fluo-4 calcium fluorescence; hits give high values; B-score at 10 µM; hit rate 3% among 64,000; AID 626, 2007;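 active means fluorescence rise, raw or as B-score row- and column-corrected plate score, outside the 99.7% band of its plate's samples, either direction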
M1 antagonist = antagonists of rat M1 muscarinic receptor. CHO-M1 cells, Fluo-4 calcium, ACh EC80 antagonist mode; hits give low values. B-score at 10 µM. AID 628, 2007. hit rate 3.4% among 64,000;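 active means calcium fluorescence response, raw or row-and-column corrected B-score, differing from the plate sample mean either way at a set confidence level, mostly lower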
Target sequence (P08482 whole entry, looked up): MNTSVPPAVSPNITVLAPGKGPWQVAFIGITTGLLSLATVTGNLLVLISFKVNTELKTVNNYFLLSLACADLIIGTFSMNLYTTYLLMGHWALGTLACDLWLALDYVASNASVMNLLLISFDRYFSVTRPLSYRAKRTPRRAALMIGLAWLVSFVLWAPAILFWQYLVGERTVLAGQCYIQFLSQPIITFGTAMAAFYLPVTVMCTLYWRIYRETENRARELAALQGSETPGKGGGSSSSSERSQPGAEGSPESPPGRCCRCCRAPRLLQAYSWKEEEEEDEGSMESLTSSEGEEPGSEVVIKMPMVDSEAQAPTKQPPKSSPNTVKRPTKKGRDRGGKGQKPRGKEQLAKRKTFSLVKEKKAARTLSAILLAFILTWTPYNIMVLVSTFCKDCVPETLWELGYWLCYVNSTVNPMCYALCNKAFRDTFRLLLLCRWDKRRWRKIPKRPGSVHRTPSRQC
Each line names hits and unclear results; the compound was inactive in the other large screens.

N=c1oc2ccccc2cc1C(N)=S	none (no result: Autofluor 339, WNV protease inh, Abs 340nm, M1 agonist, M1 antagonist)
CCc1ccc2nc(NC3=NCN(CCN4CCOCC4)CN3)nc(C)c2c1	M1 antagonist -3.27
O=C(Nc1nc(-c2ccc(F)cc2)cs1)c1ccc(S(=O)(=O)N2CCc3ccccc32)cc1	none (no result: Autofluor 339, WNV protease inh, Abs 340nm, M1 agonist, M1 antagonist)
CCOc1cc2c(C#N)c(N3CCOCC3)nc(N)c2c(N)n1	Autofluor 339 5.1 (not shown: BAP1 inh)
Cc1cccn2c(=O)c(C=Nc3ccccc3)c(NCCO)nc12	Autofluor 339 2.4
CC(C)NC(=O)CSc1nc2ccccc2n1-c1ccccc1	M1 antagonist 0.95
CCOC(=O)C1CCCN(c2nc3ccccc3nc2C(C#N)C(=O)OCC)C1 (stereo not given)	none
Nc1c2c(nc3ccccc13)CCCC2	none (no result: Autofluor 339, WNV protease inh, Abs 340nm, M1 agonist, M1 antagonist)
Cc1c(O)c(CN2CCCC2)cc2c3c(c(=O)oc12)CCC3	Autofluor 339 3.7
CN1C(=O)C(C)(C)N(Cc2ccccc2)c2ccccc21	none (no result: Autofluor 339, WNV protease inh, Abs 340nm, M1 agonist, M1 antagonist)
CCOC(=O)c1cnn(-c2sc(C(=O)OCC)c(C)c2C(=O)OCC)c1N	M1 agonist -3.4 (not shown: BAP1 inh)
COc1cc2nc(-c3ccc4c(c3)C(=O)N(c3ccccc3OC)C4=O)oc(=O)c2cc1OC	none (no result: Autofluor 339, WNV protease inh, Abs 340nm, M1 agonist, M1 antagonist)
CCOC(=O)C1=C(CC)Nc2ccccc2N=C1NC(=O)Nc1ccccc1OC	M1 antagonist 0.84
COCc1cc(C)n(CC(=O)Nc2ccccc2C(=O)OC)c(=O)c1C#N	Autofluor 339 2.8 (not shown: BAP1 inh)
N#Cc1ccc(-c2ccccc2)nc1SCC(=O)c1ccccc1	none (no result: Autofluor 339, WNV protease inh, Abs 340nm, M1 agonist, M1 antagonist)
N#Cc1c(N2CCN(C(=O)c3ccco3)CC2)nc(-c2ccccc2)c2c1CCCC2	Autofluor 339 2.2 (not shown: BAP1 inh)
CCOC(=O)c1cnn(-c2ccccn2)c1N	none
COCCCNc1oc(-c2ccccc2F)nc1C#N	Autofluor 339 2.1
c1nc(N2CCNCC2)c2sc3nc(N4CCOCC4)c4c(c3c2n1)CCC4	Autofluor 339 2.11 (no result: BAP1 inh)
Brc1ccc(-c2nn3c(-c4ccncc4)nnc3s2)o1	M1 antagonist -3.1
CCOC(=O)C1=C(O)C(=O)N(c2ccc(S(N)(=O)=O)cc2)C1c1ccc(OC)cc1 (stereo not given)	Autofluor 339 2.1
FC(F)(F)c1cc(-c2ccco2)nc(-n2nc(C(F)(F)F)cc2C2CC2)n1	Autofluor 339 3.4
O=C(Nc1cc2c(cc1Cl)C(=O)c1ccccc1C2=O)c1ccco1	none (no result: Autofluor 339, WNV protease inh, Abs 340nm, M1 agonist, M1 antagonist)
O=C1C2CC=CCC2C(=O)N1c1ccc(Oc2ccc3ccccc3c2)cc1 (stereo not given)	none (no result: Autofluor 339, WNV protease inh, Abs 340nm, M1 agonist, M1 antagonist)
COc1nc2cc(C)ccc2cc1-c1noc(-c2cccnc2)n1	none
Cn1c(=O)n(Cc2ccccc2)c(=O)c2c1nc1n2CCCN1Cc1ccccc1	M1 antagonist 2.9
Cc1cc(C)c2nc(-c3ccccn3)cc(C(=O)Nc3cc(C)on3)c2c1	Autofluor 339 3.1
Cc1[nH]nc2c1C1(CCN(Cc3ccccc3)CC1)C(C#N)=C(N)O2	M1 agonist 4.1
Cc1cc(C)n(-c2nc(NCc3cccnc3)c3c4c(sc3n2)COC(C)(C)C4)n1	Autofluor 339 3.7
CN(C(=O)NC(=O)C1=C(N2CCOCC2)/C(=C/c2ccccc2)CC1)S(C)(=O)=O	Autofluor 339 2.9
Nc1ccc(-c2nc3ccc(-c4nc5ccccc5o4)cc3[nH]2)cc1	Autofluor 339 3.7
CCOC(=O)c1c(NC(=O)COc2cc(C)ccc2C(C)(C)C)sc2c1CCCC2	none (no result: Autofluor 339, WNV protease inh, Abs 340nm, M1 agonist, M1 antagonist)
COC(=O)c1c(NC(=O)c2ccc(C)o2)sc2c1CCCCC2	Autofluor 339 3.7 (not shown: BAP1 inh, M1 agonist, M1 antagonist)
CN1C(=O)C2(N=c3ccccc3=N2)c2ccccc21	Autofluor 339 2.1
COc1ccc2[nH]c(=O)c(CN(CCCN3CCOCC3)C(=O)NCc3ccccc3)cc2c1	Autofluor 339 3.3 (not shown: BAP1 inh)
CCCCOCC(O)CN1CCOCC1 (stereo not given)	none (no result: Autofluor 339, WNV protease inh, Abs 340nm, M1 agonist, M1 antagonist)
CCCn1c(C)nc2c(c1=O)c1nc3ccccc3nc1n2CCC1=CCCCC1	Autofluor 339 3.8 (not shown: BAP1 inh)
CC(=O)N1CCc2cc(C(=O)CN3CCC(C)CC3)ccc21	none
O=C(CSC1=NCCS1)N1CCOCC1	M1 antagonist 2.1
Cc1nn2c(N3CCN(c4ccccn4)CC3)cc(C(C)C)nc2c1-c1ccccc1	Autofluor 339 3.1 (not shown: BAP1 inh)
COc1cccc(-c2cc(C(=O)Nc3ccccc3C(F)(F)F)c3ccccc3n2)c1	none (no result: Autofluor 339, WNV protease inh, Abs 340nm, M1 agonist, M1 antagonist)
COc1ccc(-c2cc(=O)oc3c(C)c(OCc4nn[nH]n4)ccc23)cc1	none
COc1cc2ccccc2cc1C(=O)Nc1cccnc1	none
CCC1CCCCN1Cc1nc2c(c(=O)n(C)c(=O)n2C)n1Cc1cccc2ccccc12 (stereo not given)	none
Oc1cc(O)cc(/C=C/c2ccc(O)c(O)c2)c1	BAP1 inh active (no result: Autofluor 339, WNV protease inh, Abs 340nm, M1 agonist, M1 antagonist)
CCOC(=O)c1sc2nc(N3CCCC3)c3c(c2c1N)CC(C)(C)OC3	Autofluor 339 3 (not shown: BAP1 inh)
O=C(CN1C(=O)c2ccccc2C1=O)NCC1COc2ccccc2O1 (stereo not given)	M1 antagonist 1.2
CCCCCn1c(=NC(C)=O)c(C#N)cc2c(=O)n3cccc(C)c3nc21	Autofluor 339 3.6, M1 agonist 5.3
CCC(=O)N1CCN(c2cc3c(cc2F)c(=O)c(C(=O)O)cn3CC)CC1	Autofluor 339 4.8
COc1ccc(C2=NO[C@@H]3C(=O)N(c4cccc(C)c4C)C(=O)[C@H]23)cc1OC	M1 antagonist 0.91
CCN1C(=S)SC(=O)C1=C1C=C(C)N(CCOC)C(C)=C1	M1 agonist 44 (no result: BAP1 inh)
O=C(c1ccc2c(c1)OCO2)N1CCN(c2ccc(Cl)cc2)CC1	none
O=C(CC1Oc2ccccc2NC1=O)NCc1ccccc1 (stereo not given)	none
Cc1onc(-c2c(F)cccc2Cl)c1C(=O)Nc1cccc2nsnc12	Autofluor 339 3
O=C(NC1CC1)c1cccc(Nc2ccc(-c3ccc4c(c3)OCCO4)nn2)c1	M1 agonist 3.8
COC(=O)c1ccccc1NC(=O)Cn1c(SC)c(F)cnc1=O	M1 antagonist 1
CCc1cc2c(N3CCN(Cc4ccccc4)CC3)ncnc2s1	none (no result: Autofluor 339, WNV protease inh, Abs 340nm, M1 agonist, M1 antagonist)
COC(=O)CSc1ccc2c(N)c(C(=O)OC)sc2c1	Autofluor 339 2.5 (no result: M1 agonist, M1 antagonist)
C=CCOc1ccc(C2Oc3ccccc3C3CC(c4ccc(OC)cc4)=NN32)cc1 (stereo not given)	none (no result: Autofluor 339, WNV protease inh, Abs 340nm, M1 agonist, M1 antagonist)
Cc1cc(NC(=O)c2ccccc2-c2ccccc2C(=O)O)no1	none
CCCCN(C(=O)NC(=O)Nc1ccccc1OC)S(C)(=O)=O	none
Cc1cc(NCCCn2ccnc2)n2c(nc3ccccc32)c1C#N	Autofluor 339 3.4 (not shown: BAP1 inh)
Cc1ccc(Oc2cccc(N3C(=O)c4cccc([N+](=O)[O-])c4C3=O)c2)cc1C	none (no result: Autofluor 339, WNV protease inh, Abs 340nm, M1 agonist, M1 antagonist)
C=CCn1c(=S)[nH]c2ccccc2c1=O	none
CC(C)(C)n1nc2c(c1NC(=O)c1ccccc1[N+](=O)[O-])CSC2	none (no result: Autofluor 339, WNV protease inh, Abs 340nm, M1 agonist, M1 antagonist)
COc1cc(C2C(C#N)=C(N)Oc3cc(C)oc(=O)c32)cc2c1OCO2 (stereo not given)	none
COc1cc(SC)ccc1C(=O)Nc1ccon1	M1 antagonist 0.93
O=c1oc2ccccc2cc1-c1cn2cccnc2n1	Autofluor 339 3.6
O=C(CCN1CCOCC1)Nc1cccc(Br)c1	none
